Laboratory results as given in PubChem BioAssay (NCI).
This is part of a sample that, as a whole, favours compounds with a hit. Of some 79,000 tested, about 15% had one in any assay. Values without a mark were called inactive. The source made the active and inactive calls. Cut-off read from the data, not from the text of the source: active = growth inhibition above about 70%; inactive = the rest.

Assay: NCI Yeast Anticancer Drug Screen. Data for the rad50 strain (AID 155);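 note: 0% = growth of vehicle-only cultures of the same strain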
Conditions: S. cerevisiae rad50 strain growth inhibition; at 50.0 µM; active compounds read high
Method: Growth inhibition of yeast strains with defined genetic alterations is measured as a screen for potential anti-cancer activity. Selected strains with alterations in DNA damage repair or cell cycle control were exposed to compounds and growth inhibition was measured relative to vehicle treated controls. The strain used in this assay is rad50

Row | SMILES | growth inhibition
1 | O=C(NC(=O)C(Cl)Cl)OC1c2cc(Cl)ccc2-c2c(Cl)cc(Cl)cc21 (stereo not given) | 99.1% (active)
2 | O=C(NC(=O)c1c(F)cccc1F)Nc1ccc(Br)cc1 | 29.2%
3 | NC(Cc1c[nH]c2ccc(O)cc12)C(=O)O (stereo not given) | -5.85%
4 | O=C(COc1ccccc1)Nc1cccc2ccccc12 | 4.5%
5 | BrCCCOc1ccccc1 | -23.7%
6 | CC(=O)OC1CCC2(C)C(=CCC3C2CCC2(C)C(C(C)C(=O)O)CCC32)C1 (stereo not given) | 15.7%
7 | CCOC(=O)N(c1ccccc1)c1ccccc1 | -11.3%
8 | O=C1OCC(Cc2ccc3c(c2)OCO3)[C@H]1Cc1ccc(O)cc1 (stereo not given in full) | 1.45%
9 | Nc1nc2c(nnn2-c2ccc(Cl)cc2)c(=O)[nH]1 | -4.3%
10 | O=c1c2ccccc2on1CN1CCN(Cn2oc3ccccc3c2=O)CC1 | 3.6%
11 | O=C(c1ccc(O)cc1)C1N=NCC1c1ccccc1 (stereo not given) | -15.8%
12 | COc1cc(OC)cc(N2CCC(c3c(N)nc(N)nc3Cl)CC2)c1 | -4.1%
13 | CN(C(=N)N)c1ccc(C(=O)Oc2ccc([N+](=O)[O-])cc2)cc1 | 14.8%
14 | CC1=C(C)CP(=O)(c2ccccc2)C1 | 16.6%
15 | NNC(=O)CCCO | -33.9%
16 | O=C1CN(/N=C/c2ccc(-c3cccc(C(F)(F)F)c3)o2)C(=O)N1 | 36.4%
17 | CCN(CC)CCOCCO | -8.6%
18 | CC(C)c1cccc(C(C)C)c1N1C(=O)C(=O)C(c2nc3ccccc3s2)C(=O)C1=O | -11.7%
19 | O=[n+]1c2c(n([O-])c3cc(Cl)c(Cl)cc31)CCC2 | 25.4%
20 | Cc1nc(N)[nH]c(=O)c1CCCN=Cc1ccc([N+](=O)[O-])cc1 | 4.3%

Row | SMILES | growth inhibition
21 | C=C(C)Cn1cnc2c1c(=O)n(C)c(=O)n2C | -0.15%
22 | COc1ccc([Se][Se]c2ccc(OC)cc2NC(C)=O)c(NC(C)=O)c1 | 19.8%
23 | COc1cc(C(=O)n2ncc(C(C)=O)c2C)cc(OC)c1OC | -3.75%
24 | O=c1c(Cc2ccccc2)c(O)cc2n1CCC2 | -14.5%
25 | CC(C)(O)C(O)(c1ccccc1)c1ccccc1 | 2.65%
26 | COC1OC(CO)C(O)C(NC(=O)OCc2ccccc2)C1O (stereo not given) | 2.6%
27 | Nc1cc2c(cc1I)-c1ccccc1C2O (stereo not given) | 1.65%
28 | NC(Cc1ccc(B(O)O)cc1)C(=O)O (stereo not given) | -26.1%
29 | CCCCC(CC)(CO)CCC (stereo not given) | -8.75%
30 | CC(=O)CC(=O)NC(C)(C)CC(C)(C)C | -16.4%
31 | CC(=O)OCC12CC(c3ccoc3)OC3CCC4C(=O)OC(CC1C)C4(C)C32 (stereo not given) | -19.4%
32 | CCCC[n+]1cccc(C(N)=O)c1 | -3.55%
33 | Cc1cc2c(c(C(=O)NCC(=O)N[C@@H](C)C(=O)OCc3ccccc3)c1)Oc1c(cc(C)cc1C(=O)NCC(=O)N[C@@H](C)C(=O)OCc1ccccc1)S2 | 26.4%
34 | Cn1c(=O)ccc2c(=O)c3c(ccc4ccccc43)oc21 | -10.1%
35 | CC1(CCC(=O)c2ccc3c(c2)OCO3)OCCO1 | 31.8%
36 | O=C(O)CC1SC2(C(=O)N(Cc3ccccc3)c3ccccc32)N(c2ccccc2)C1=O (stereo not given) | 45.4%
37 | CCO/N=C(\N)c1ccccc1 | -8.4%
38 | CC(=O)N=C1N(/C=C2\C(=O)Oc3ccccc3C2=O)C(=O)/C(=C/c2ccccc2Cl)N1C | -13.2%
39 | CC(=O)Nc1ccc2c(c1)Cc1cc(NC(C)=O)c(Cl)cc1-2 | 3.15%
40 | Cc1ccc(S(=O)(=O)NN=C2CCCCCC2)cc1 | 8.65%
